# Test results reported in the supplement of paper PMC6555819.
# Key:
# Assay in all cases: PBM binding z-score (relative to random genomic background probes); higher = stronger binding; sequences stand for … in GC…GCGATTGACAGCGTAGAATGAAGG
# [1] = tested on: PPARg:RXRa DBDmut IVT, anti-RXR (DBD mutation: RXRa K156A/R161A, NR concentration 270 nM, RXRa partner concentration 90 nM)
# Method in brief: (§1)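 Ligand-free nuclear receptor dimers were applied to custom Agilent 4×180K protein-binding microarrays whose double-stranded probes carried direct-repeat seeds, single-nucleotide variants, half-site ablations and random human genomic background sequences in 34-nt variable regions. Incubation lasted 1 h. Binding z-scores were computed against the random background probes from regression-normalized fluorescence.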
# [2] = tested on: PPARg:RXRa IVT, anti-PPARg (NR concentration 270 nM, RXRa partner concentration 90 nM)
# Method in brief: as §1
# [3] = tested on: PPARg DBDmut:RXRa IVT, anti-PPARg (DBD mutation: PPARg1 K132A/R137A, NR concentration 270 nM, RXRa partner concentration 90 nM)
# Method in brief: as §1
# [4] = tested on: PPARg DBDmut IVT, anti-PPARg (DBD mutation: PPARg1 K132A/R137A, NR concentration 270 nM)
# Method in brief: as §1
# [5] = tested on: PPARg homodimer (NR concentration 180 nM)
# Method in brief: as §1
# [6] = tested on: PXR homodimer (NR concentration 270 nM)
# Method in brief: as §1
# [7] = tested on: RARa:RXR (NR concentration 270 nM, RXRa partner concentration 90 nM)
# Method in brief: as §1
# [8] = tested on: RARa homodimer (NR concentration 270 nM)
# Method in brief: as §1
# [9] = tested on: RARb:RXRa (NR concentration 270 nM, RXRa partner concentration 90 nM)
# Method in brief: as §1
# [10] = tested on: RARb homodimer (NR concentration 270 nM)
# Method in brief: as §1
# [11] = tested on: RARg:RXRa (NR concentration 270 nM, RXRa partner concentration 90 nM)
# Method in brief: as §1
# [12] = tested on: RARg homodimer (NR concentration 270 nM)
# Method in brief: as §1
# [13] = tested on: RXRa DBDmut IVT, anti-RXR (DBD mutation: RXRa K156A/R161A, NR concentration 90 nM)
# Method in brief: as §1
# [14] = tested on: RXRa homodimer (NR concentration 180 nM)
# Method in brief: as §1
# [15] = tested on: THRa:RXRa (NR concentration 90 nM, RXRa partner concentration 90 nM)
# Method in brief: as §1
# [16] = tested on: THRa homodimer (NR concentration 90 nM)
# Method in brief: as §1
# [17] = tested on: VDR homodimer (NR concentration 270 nM)
# Method in brief: as §1
# [18] = tested on: VDR:RXRa (NR concentration 270 nM, RXRa partner concentration 90 nM)
# Method in brief: as §1
# [19] = tested on: PXR:RXRa (NR concentration 270 nM, RXRa partner concentration 90 nM)
# Method in brief: as §1
Sequence,PBM binding z-score [1],PBM binding z-score [2],PBM binding z-score [3],PBM binding z-score [4],PBM binding z-score [5],PBM binding z-score [6],PBM binding z-score [7],PBM binding z-score [8],PBM binding z-score [9],PBM binding z-score [10],PBM binding z-score [11],PBM binding z-score [12],PBM binding z-score [13],PBM binding z-score [14],PBM binding z-score [15],PBM binding z-score [16],PBM binding z-score [17],PBM binding z-score [18],PBM binding z-score [19]
CTCCAAAGGTCGGTTGAGGTGAGTATACGGATAA,0.32,1.01,0.267,-0.816,1.53,0.251,2.58,-0.204,3.18,2.61,2.87,2.9,0.951,2.46,5,1.56,0.508,,
TGTCAGAGTTCAAAGGTAACGTAAGTATCCACAC,0.11,3.16,0.991,1.01,2.95,5.44,7.02,-0.164,4.47,3.41,5.95,5.28,4.83,7.51,3.53,-0.159,5.41,5.75,
ATATGTAGGTTACATCCGGGTCATTCTGGCTATG,7.39,7.49,2.61,2.66,1.91,0.712,3.04,0.96,2.21,2.67,3.21,1.93,1.51,3.1,3.63,2.37,2.5,,
CATCCAAGGTCAAAGGTCAGTGAAGAGATGACGG,4.07,6.54,2.71,3.63,5.52,2.53,,3.93,,5.65,8.8,7.95,4.08,10.2,4.93,2.74,4.15,6.71,7.36
CTCGAAAGGTCGTGCTCAGGTGAGTATGCCAAAC,1.24,1.96,0.261,0.173,1.39,0.126,4.18,0.00788,3.83,2.94,5.26,3.88,2.18,4.88,4.11,0.926,0.764,,
CAAACTAGGTCACCGGGAGGTCAAAGTCCGCATG,8.47,9.02,1.69,0.534,6.45,4.09,7.76,3.15,5.16,5.88,8.67,7.68,2.07,7.06,4.94,4.06,4.85,,
TCATATAGGTAAAAGGTCAAAGTCGGTGTGGTAA,5.65,6.93,2.69,3,5.82,2.41,,4.73,4.88,4.74,6.62,5.95,2.5,,3.85,1.47,3.09,,5.94
ACTAGCAGGTCAAGGGTCACTCAAGATTAGTCCG,4.43,6.12,1.23,1.92,3.91,0.469,,1.38,4.86,4.9,6.89,6.42,2.13,,4.04,1.42,2.56,,5.82
CCTTACGGGTCACTCTAGGTTATAGCATCGGAGT,3.21,3.69,0.202,-0.339,1.82,0.568,3.43,0.346,3.68,3.22,4.35,4.38,2,4.27,4.93,0.527,1.39,,
GATACAGGGTCAGCTTGAGGCCAGAGTATGGAAA,1.23,2,-0.407,-0.636,1.71,-0.346,3.44,-0.0727,3.72,2.94,5.72,4.77,1.81,4.55,3.73,0.959,0.666,3.33,
ATACCAAGGTGATCGTGAGTTCGTTGATACTAAC,0.668,0.994,-0.0501,0.822,0.422,3.19,0.619,0.465,0.462,0.465,0.682,0.338,1.2,0.456,1.58,0.74,4.63,,
CTCGAAAGGTCGGTTGAGGTCAGTATACGGATAA,-0.211,1.36,0.0267,0.122,3.1,2.85,4.9,1.04,4.13,4.41,4.95,4.93,1.63,4.02,5.26,3.23,3.44,,
CCGACTGGGGCAAAGGTCACCATACTCAGTACGA,5.43,6.94,0.0184,-0.117,4.04,0.429,,1.73,4.73,4.81,7,6.32,0.548,,3.62,1.04,1.55,,5.34
CTCGAAAGGTCGTCCTCAGGTGAGTATACCAAAC,0.175,1.77,0.216,-0.144,1.94,0.134,4.1,-0.0286,3.8,3,5.29,4.2,2.35,4.82,4.13,1.94,1.84,3.41,
